Measured values: PubChem BioAssay AID1159580 (chemical genetic matrix, 2015)
Several values for one entry are separate records, joined by “and”; a condition that tells them apart may be missing. Equal values may be shown once. Hit rate of the full screen: of about 5,500 compounds, about 2,000 (36%) were called active. About 18% were inconclusive and are not listed. Rule as the data show it: active = normalized growth mostly below about 0.91 (no sharp cut-off); inconclusive = no clear call, values can overlap the other calls; inactive = mostly above about 0.92. Some of the results follow.

Experiment: chemical genetic growth profiling, strain panel (AID 1159580);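 also: tested at 20 µM; growth read once vehicle control cultures reached saturation at 30 °C; 1 = growth at the plate median or of vehicle wells; lower values mean less growth of the strain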
Settings: S. cerevisiae deletion strains, growth OD

Measured: normalized growth

O=C(O)CC[N+](=O)[O-]
inactive: locus YAL013W, strain DEP1, active compounds read low 0.991 and 0.999 | locus YAL021C, strain ccr4, active compounds read low 0.987 | locus YAL026C, strain drs2, active compounds read low 1.01 | locus YAL030W, strain snc1, active compounds read low 1 | locus YAL040C, strain CLN3, active compounds read low 0.99 | locus YBL061C, strain skt5, active compounds read low 1.01 | locus YBR009C, strain hhf1, active compounds read low 1.01 | locus YBR021W, strain FUR4, active compounds read low 1.12 | locus YBR023C, strain chs3, active compounds read low 1.01 | locus YBR171W, strain sec66, active compounds read low 1.01 | locus YBR229C, strain ROT2, active compounds read low 1.01 | locus YBR231C, strain swc5, active compounds read low 1.02 | locus YBR279W, strain paf1, active compounds read low 0.999 | locus YCL011C, strain gbp2, active compounds read low 1.02 | locus YCL016C, strain dcc1, active compounds read low 1 | locus YCL029C, strain bik1, active compounds read low 0.985 | locus YCL061C, strain MRC1 (second series), active compounds read low 1 | locus YCL061C, strain MRC1, active compounds read low 1 | locus YCL069W, strain vba3, active compounds read low 0.996 | locus YCR088W, strain abp1, active compounds read low 1 | locus YDL005C, strain med2, active compounds read low 1 | locus YDL035C, strain GPR1, active compounds read low 0.976 | locus YDL040C, strain nat1, active compounds read low 0.988 | locus YDL074C, strain BRE1, active compounds read low 0.999 | locus YDL101C, strain DUN1, active compounds read low 0.998 | locus YDL134C, strain PPH21, active compounds read low 0.997 | locus YDL185W, strain tfp1, active compounds read low 0.962 | locus YDL192W, strain arf1, active compounds read low 0.974 | locus YDR001C, strain nth1, active compounds read low 0.993 | locus YDR069C, strain doa4, active compounds read low 1.02 | locus YDR101C, strain arx1, active compounds read low 0.986 | locus YDR137W, strain rgp1, active compounds read low 0.999 | locus YDR150W, strain NUM1, active compounds read low 0.972 and 1 | locus YDR159W, strain sac3, active compounds read low 1.02 | locus YDR162C, strain NBP2, active compounds read low 1.01 | locus YDR195W, strain ref2 0.977 | locus YDR297W, strain sur2, active compounds read low 1.02 | locus YDR318W, strain mcm21, active compounds read low 0.984 | locus YDR334W, strain swr1, active compounds read low 1.01 | locus YDR335W, strain msn5, active compounds read low 1 | locus YDR363W, strain ESC2, active compounds read low 1.01 | locus YDR388W, active compounds read low 0.993 | locus YDR392W, strain spt3, active compounds read low 1.02 | locus YDR502C, strain sam2, active compounds read low 0.988 | locus YEL003W, strain gim4, active compounds read low 1.02 | locus YEL037C, strain rad23, active compounds read low 1 | locus YEL061C, strain CIN8 (second series), active compounds read low 1 | locus YEL061C, strain CIN8, active compounds read low 0.994 | locus YER002W, strain NOP16, active compounds read low 1.01 | locus YER015W, strain faa2, active compounds read low 1 | locus YER016W, strain bim1, active compounds read low 1.01 | locus YER110C, active compounds read low 0.963 | locus YER111C, strain swi4, active compounds read low 1.01 | locus YER155C, strain BEM2 (second series), active compounds read low 1.03 | locus YER155C, strain BEM2, active compounds read low 0.99 | locus YER167W, strain BCK2, active compounds read low 0.988 | locus YFR010W, strain ubp6, active compounds read low 1.01 | locus YGL078C, strain dbp3, active compounds read low 0.979 | locus YGL086W, strain mad1, active compounds read low 0.982 | locus YGL167C, strain pmr1, active compounds read low 1.01 | locus YGL173C, strain kem1, active compounds read low 1.02 | locus YGL227W, strain vid30, active compounds read low 1 | locus YGL240W, strain doc1, active compounds read low 1.04 | locus YGL248W, strain PDE1, active compounds read low 1 | locus YGL253W, strain hxk2, active compounds read low 1.01 | locus YGR078C, strain PAC10, active compounds read low 0.986 | locus YGR135W, strain pre9, active compounds read low 0.997 | locus YGR229C, strain SMI1, active compounds read low 0.992 and 1 | locus YGR252W, strain gcn5, active compounds read low 0.977 | locus YHR013C, strain ard1, active compounds read low 0.997 | locus YHR027C, strain rpn1, active compounds read low 0.997 | locus YHR030C, strain SLT2, active compounds read low 0.983 and 0.976 | locus YHR079C, strain IRE1 (second series), active compounds read low 0.996 | locus YHR079C, strain IRE1, active compounds read low 0.976 | locus YHR094C, strain hxt1, active compounds read low 0.978 | locus YHR129C, strain ARP1, active compounds read low 0.986 | locus YHR142W, strain chs7, active compounds read low 1.02 | locus YHR200W, strain rpn10, active compounds read low 0.973 | locus YIL066C, strain RNR3, active compounds read low 0.981 | locus YIL073C, strain SPO22, active compounds read low 0.934 | locus YIL125W, strain kgd1, active compounds read low 0.984 | locus YIR030C, strain dcg1, active compounds read low 0.986 | locus YJL092W, strain hpr5, active compounds read low 1 | locus YJL095W, strain BCK1 (second series), active compounds read low 1.01 | locus YJL095W, strain BCK1, active compounds read low 1 and 1.01 | locus YJL115W, strain asf1, active compounds read low 0.997 | locus YJL129C, strain trk1, active compounds read low 1.01 | locus YJL134W, strain LCB3, active compounds read low 0.991 | locus YJL154C, strain vps35, active compounds read low 0.996 | locus YJL164C, strain tpk1, active compounds read low 0.993 | locus YJL166W, strain qcr8, active compounds read low 1.02 | locus YJL168C, strain set2, active compounds read low 0.99 | locus YJL187C, strain SWE1 (second series), active compounds read low 0.982 | locus YJL187C, strain SWE1, active compounds read low 1.01 | locus YJR043C, strain POL32, active compounds read low 0.98 | locus YJR066W, strain TOR1, active compounds read low 0.935
